Bioassay records deposited in PubChem by Broad Institute.
This excerpt belongs to a sample that is enriched for hits.
Tg IFNy HTS: T. gondii growth inhibition with IFN-gamma, primary screen, cell-based | Toxoplasma gondii growth in IFN-gamma-treated host cells; stronger effect = lower value | 69,000 compounds, 3.8% hits | activity change, negative = inhibition, % (no concentration beside the values); in the data active means activity change below about -70%, passing the limit was not always enough;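 further: host cells are HeLa cells infected with Toxoplasma gondii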
Hits are given with their value; – = inactive; ! = not active in a repeat.

SMILES | Tg IFNy HTS
COc1ccccc1-c1cc2c(=O)n(Cc3nc(-c4ccc(C)cc4)oc3C)ccn2n1 | –
O=C(c1ccc(C2CCNCC2)nc1)N1CCOCC1 | –
CCS(=O)(=O)N1CCO[C@]2(CCC[C@H]2COc2cccnc2)C1 | –
C[C@H](O)C#Cc1ccc([C@@H]2[C@@H](CO)N3CCCCN(C(=O)c4ccc5c(c4)OCO5)C[C@H]23)cc1 | –
O=C(Nc1ccc(F)c(Cl)c1)c1c(O)c2cccnc2n(-c2ccc(F)cc2)c1=O | –
CNC(=O)c1ccc(-c2cc(NCCO)nc3[nH]ccc23)s1 | –
CCCc1cnc(C)nc1N1CCOCC(CN(C)C)C1 (stereo unspecified) | –
COCCC(=O)N1Cc2cc(-c3ccn[nH]3)ccc2C1c1cnco1 (stereo unspecified) | –
COc1cc2ncc(-c3ccccc3)nc2cc1OC | -85
CC1CCCCN1S(=O)(=O)c1ccc2c(c1)CCC(=O)N2CC(=O)Nc1ccc2c(c1)OCCO2 (stereo unspecified) | –
Cc1ncc(-c2ccc3c(c2)OCO3)c(-c2cccnc2)n1 | –
Cc1c(CN2CCCC2c2ccccn2)[nH]c2ccc(F)cc12 (stereo unspecified) | –
CCCC(NC(=O)c1cc2cc(S(=O)(=O)N(C)C)ccc2n1Cc1ccncc1)c1cccs1 (stereo unspecified) | –
CNC[C@@H]1Oc2ncc(-c3cncnc3)cc2C(=O)N([C@H](C)CO)C[C@@H]1C | –
CN1C[C@H](C(=O)N[C@]2(C)O[C@@]3(O)[C@@H]4CCCN4C(=O)[C@H](Cc4ccccc4)N3C2=O)C[C@@H]2c3cccc4[nH]cc(c34)C[C@H]21 | –
CSc1ccc(C2c3[nH]c4ccccc4c3CCN2C(=O)c2ccncc2)cc1 (stereo unspecified) | –
CN(C)C(=O)N1CCC2(CC1)CC(CC(=O)Nc1cccnc1)c1ccccc1O2 (stereo unspecified) | -112.7
CCC(Oc1ccccc1OC)C(=O)N1CCC(c2ccc(Nc3ccccn3)cn2)CC1 (stereo unspecified) | –
CC(=O)N1CCc2c([nH]c3ccccc23)C12C(=O)N(C)c1ccccc12 (stereo unspecified) | –
CN1CCC(CN2CCC(c3nn(C)c(=O)n3-c3ccccc3)CC2)CC1 | –
O=C(NCc1nc(-c2ccncc2)n[nH]1)c1cccs1 | -94
CC1(C)CC(=O)c2c(nc3ccccc3c2N)C1 | –
COC(=O)c1c(NCc2c(C)noc2C)c2ccccc2[nH]c1=O | –
CN1CCOCC2(CCCN(C(=O)c3c[nH]c4ccccc34)C2)C1 (stereo unspecified) | –
COc1ccc2c3c([nH]c2c1)[C@@H](CO)N(S(C)(=O)=O)CC31CCN(CC2CCCC2)CC1 | -106.7
SMILES | Tg IFNy HTS
Cn1cc(CC(=O)N2CCn3c(C(N)=O)cnc3C2)c2ccccc21 | –
Nc1nc(Cl)nc2c1ncn2[C@@H]1O[C@H](CO)[C@@H](O)[C@H]1O | –
CCCN1C(=O)NC(CC(=O)N2CCC(c3ccc(Cc4ccccc4C)cn3)CC2)C1=O (stereo unspecified) | –
COc1ccc(S(=O)(=O)Nc2ccc3c(c2)C(=O)N([C@H](C)CO)C[C@@H](C)[C@H](CN(C)S(=O)(=O)c2ccc(Cl)cc2)OCCCC[C@H](C)O3)cc1 | -113
CCCNC(=O)c1cc2c(c(-c3cccc(-c4cc5ccccc5o4)c3)n1)[C@H](CCO)N(C(=O)NC(C)C)C2 | -71.2
Cc1nc(OCC(=O)Nc2ccc(F)cc2F)c2ccccc2n1 | –
O=C(NCc1ccc(F)cc1F)c1cc(-c2cnc(-c3cccnc3)nc2)cn1CC1CC1 | –
CCS(=O)(=O)N1CC2CN(C(=O)CCO)CC[C@@]2(c2ccccc2)C1 (stereo partly specified) | –
O=C(NCc1csc2ccc(Cl)cc12)c1cccnc1Oc1ccc(Cl)cc1 | –
COCC(=O)N1C[C@@H](C)[C@H](OC)CN(C)C(=O)c2ccc(NC(=O)Nc3cccc(F)c3)cc2OC[C@@H]1C | –
COc1ccc(S(=O)(=O)N(C)C[C@@H]2OCCCC[C@@H](C)Oc3ccc(NC(=O)Cc4ccccc4)cc3C(=O)N([C@H](C)CO)C[C@@H]2C)cc1 | –
Cc1noc(C)c1NC(=O)N(C)C[C@@H]1Oc2ccc(NC(=O)Cc3cn(C)c4ccccc34)cc2CC(=O)N([C@@H](C)CO)C[C@@H]1C | –
O=C(Cn1ncc2c(N3CCCCCC3)ncnc21)Nc1ccc(OC(F)(F)F)cc1 | -98.0
O=S(=O)(NCCc1csc(-c2ccc(Cl)cc2)n1)c1ccccc1 | –
CC/C(=C(\c1ccccc1)c1ccc(OCCN(C)C)cc1)c1ccccc1 | –
Cc1nc(-c2ccccc2)ncc1C(=O)N1CCCC2(CC1)CNC(=O)O2 (stereo unspecified) | –
COc1ccc(Cl)cc1C(=O)NCCc1sc(-c2cccc(F)c2)nc1C | –
Cc1cc(=O)n2[nH]cc(C(=O)N3CCC(n4c(=O)oc5ccccc54)CC3)c2n1 | –
Cc1ccc(-c2nc(Cn3nnc(C(=O)NCCc4ccccc4)c3C)c(C)o2)cc1 | –
Cc1scc(C(=O)NCC2CCC(c3ncc(Cl)cc3-c3ccncc3)CC2)c1C (stereo unspecified) | -88
COc1ccccc1C1CCCN1C(=O)CC1(c2ccccc2Cl)CC(=O)N(C2CCCC2)C1=O (stereo unspecified) | –
CC(Cc1cnccn1)n1cc(-c2ccnc3ccccc23)nn1 (stereo unspecified) | –
O=C(Nc1cccc(C(F)(F)F)c1)N1CCC2(CC1)Nc1ccccc1-n1cccc12 | –
COc1ccc2[nH]cc(CCN3CC(C(=O)Nc4ccc5c(c4)CCC5)CC3=O)c2c1 (stereo unspecified) | –
COc1ccc(C(C)NC(=O)c2ccc(Cc3c(C)noc3C)s2)cc1F (stereo unspecified) | –
SMILES | Tg IFNy HTS
CN1C(=O)c2cc(NC(=O)Cc3cccs3)ccc2OC[C@@H]2O[C@H](CC(=O)NCc3ccc(-c4ccccc4)cc3)CC[C@H]21 | –
Cc1cc(-c2cc(NC3CCNCC3)nc3[nH]ccc23)c(=O)[nH]c1C | -85.0
Cc1ccc(O)c(CN(Cc2cccnc2)Cc2ccc3c(c2)OCO3)n1 | –
CN(CCCC1CCCO1)C(=O)c1cc(-c2ccccc2)nn1C (stereo unspecified) | –
CCc1oc2c(-n3cnnc3)cccc2c1C | –
C(#Cc1ccc(-c2ccn[nH]2)cc1)c1ccccc1 | –
CC(C)c1cc(CN(C)C(=O)c2ccc(NC(=O)C3CCC3)cc2)no1 | –
CCOc1ccccc1CNC(=O)c1nc(N2CCOCC2)c2ccccc2n1 | –
Cc1nc(C(F)(F)F)nc(N2CCc3nnc(C4CCCO4)n3CC2)c1C (stereo unspecified) | –
CC1CCN(C(=O)c2csc(-c3ccc(N4CCCC4)nc3)n2)CC1 | –
Cc1c[nH]c(CN2CCCC(CCc3ccccc3F)C2)c(C)c1=O (stereo unspecified) | -89
N#C[C@@H]1[C@H](c2ccccc2-c2ccccc2)[C@H](CO)N1C(=O)Cc1ccncc1 | –
COC(=O)c1c(NCCc2c[nH]c3ccccc23)c2cc(Cl)ccc2[nH]c1=O | -114.8
CC[C@@H](C(=O)O)C1CC[C@H](C)C([C@@H](C)[C@H](O)[C@H](C)C(=O)[C@H](CC)C2O[C@]3(C=C[C@@H](O)[C@]4(CC[C@@](C)(C5CC[C@](O)(CC)[C@H](C)O5)O4)O3)[C@H](C)C[C@@H]2C)O1 (stereo partly specified) | -79!
COc1ccc(S(=O)(=O)NCCc2sc(-c3cccc(C)c3)nc2C)cc1C | –
CC1Cc2ccccc2N1C(=O)Cn1nc(SCc2ccccn2)nc1N (stereo unspecified) | –
CN(C)C(=O)[C@]12CCCN(C(=O)c3cccs3)C[C@@H]1CN(Cc1cnn(C)c1)C2 | –
CS(=O)(=O)N1CCC(N2CCCC2c2ccccn2)CC1 (stereo unspecified) | –
CN(C)S(=O)(=O)N1CCc2nc(N)c(C(=O)Nc3ccc(F)cc3)cc2C1 | –
Cc1ccc(-c2nc(Cn3nnc(C(=O)NCc4ccc(Br)cc4)c3C)c(C)o2)cc1 | –
C[C@H]1CCCCO[C@@H](CN(C)C(=O)C2CCCCC2)[C@@H](C)CN([C@@H](C)CO)C(=O)c2cc(NS(=O)(=O)c3ccccc3)ccc2O1 | –
COc1ccc(S(=O)(=O)N(C)Cc2nc(-c3cccc(Cl)c3)oc2C)cc1 | -99
COc1cc(NC(=O)Nc2ccc(Cl)cc2)c(-n2c(C)ccc2C)cc1OC | –
C/C=C/c1ccccc1[C@H]1[C@@H](CO)N(C(=O)Nc2ccc(OC)cc2)[C@H]1C#N | –
